Laboratory results reported in PubChem BioAssay.

test: E. coli growth modulation, two-sided OD650, primary screen, E. coli filamentation project, strain DRC41, 24 h (AID 1093); details: OD650, 24 h, higher = more signal, called active from +8 up or from −8 down;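 note: MC1000 strain lacking acrAB efflux and sulA so SOS filamentation is blocked; test concentration not given here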

z-score, inactive:
CC[C@@H]1[C@@H]2C3C(=O)N(CC)C(=O)C3CC(=O)[C@@H]2[C@H](c2ccc(C)cc2)N1S(=O)(=O)c1ccc(C)cc1 (stereo not given in full) 0.957
COCCOC(=O)N1C(=O)[C@@]2(c3cc(C#CCCO)ccc31)[C@H](C(=O)NC[C@H](O)c1ccccc1)[C@H]1C(=O)O[C@H](c3ccccc3)[C@H](c3ccccc3)N1[C@@H]2c1ccccc1OCCO 0.636
C=CCOC(=O)[C@@H]1[C@H]2C(=O)O[C@H](c3ccccc3)[C@H](c3ccccc3)N2[C@H](c2ccc(OCCOC(=O)[C@@H]3C[C@@H]4C(=O)N[C@@H](CCCCNC(C)=O)C(=O)N4[C@@H]3c3ccc(O)cc3)cc2)[C@@]12C(=O)Nc1ccc(I)cc12 -0.101
CC(C)CCC[C@@H](C)[C@H]1CC[C@@]2(C)C3=C(CC[C@]12C)[C@@]1(C)CC[C@H](OC(=O)c2ccc(N)cc2)C(C)(C)C1CC3 (stereo not given in full) 2.78
CCCN1C(=O)[C@@H]2Cc3c([nH]c4ccccc34)[C@@H](c3cccc(O)c3)N2C1=O 0.317
C=CCN1C(=O)[C@@]2(O[C@@H](CCn3cc([C@H](O)c4ccccc4)nn3)[C@H]([Si](C)(C)c3ccc(OC)cc3)[C@H]2C)c2cc(NC(=O)c3ccc(OC)cc3)ccc21 0.859
COc1ccc([Si](C)(C)[C@@H]2[C@@H](CC(=O)N(CCO)Cc3ccccc3)O[C@]3(C(=O)N(Cc4ccc(N5CCOC5=O)cc4)c4ccccc43)[C@H]2C)cc1 -0.249
COCCOC(=O)N1C(=O)[C@@]2(c3cc(C#Cc4ccc(OC)cc4)ccc31)[C@H](C(=O)N1CCc3cc(OC)c(OC)cc3C1)[C@H]1C(=O)O[C@H](c3ccccc3)[C@H](c3ccccc3)N1[C@@H]2c1ccc(O)cc1 1.12
CC(C)CNC(=O)[C@@]1(C)c2ccccc2C(=O)N(Cc2ccccc2)[C@H]1c1ccc(CO)cc1 -0.483
COc1ccccc1CN1C(=O)c2ccccc2[C@](Cc2ccccc2I)(C(=O)NCCN2CCOCC2)[C@@H]1c1ccc(CO)cc1 0.0429
CCCCCCC#C[Si](O[C@H](c1ccccc1)c1cn(Cc2cccc(Cl)c2)nn1)(C(C)C)C(C)C 1.12
COc1ccc([Si](C)(C)[C@@H]2[C@@H](CCO)O[C@]3(C(=O)N(Cc4ccccc4)c4ccc(N5CCCCC5=O)cc43)[C@H]2C)cc1 2.63
COC(=O)[C@@]1(Cc2ccc(F)cc2)[C@@H]2[C@@H](CC(=O)[C@H]2CC(=O)C(=O)N2CCCC2)CN1C(=O)c1ccccc1 -0.708
COCCOC(=O)N1C(=O)[C@@]2(c3cc(C#CCCO)ccc31)[C@H](c1ccc(OCCO)cc1)N1[C@H](c3ccccc3)[C@H](c3ccccc3)OC(=O)[C@H]1[C@@H]2C(=O)N1CCc2cc(OC)c(OC)cc2C1 0.37
C=CC[C@]1(C(=O)NCC(O)CO)N=C(c2ccc(OCCCO)cc2)O[C@H]1c1ccccc1N=[N+]=[N-] (stereo not given in full) 0.346
O=C(O)[C@]1(CCS(=O)(=O)c2ccccc2)N=C(c2ccc(OCCCO)cc2)O[C@@H]1c1ccccc1 0.0201
[N-]=[N+]=NCc1ccccc1C[C@]1(C(=O)NCCN2CCOCC2)COC(c2ccc(OCCCO)cc2)=N1 1.46
CC(C)C[C@@H]1NC(=O)[C@@H]2C[C@H](C(=O)NCc3ccc(F)cc3)[C@H](c3ccc(O)cc3)N2C1=O 0.549
C=CCNC(=O)[C@H]1[C@@H]2C(=O)O[C@@H](c3ccccc3)[C@@H](c3ccccc3)N2[C@@H](c2ccc(O)cc2)[C@]12C(=O)N(C(=O)OCCOC)c1ccc(C#CC3(O)CCCCCC3)cc12 1.87
COCCOC(=O)N1C(=O)[C@@]2(c3cc(C#CCC(C(=O)OC)C(=O)OC)ccc31)[C@H](C(=O)N1CCCCCCC1)[C@H]1C(=O)O[C@H](c3ccccc3)[C@H](c3ccccc3)N1[C@@H]2c1ccc(O)cc1 1.04
O=[N+]([O-])c1ccc(C[n+]2ccc(-c3ccc(CO)cc3)cc2)o1 -0.818
CN1C(=O)C2C=CC(C(O)COCc3ccccc3)N(Nc3ccccc3)C2C1=O (stereo not given) -0.309
COC(=O)[C@@]1(Cc2ccc(OC)cc2)[C@H]2c3cc(C(=O)N4CCCC4)n(CCc4ccc(O)c(OC)c4)c3C[C@H]2CN1C(=O)c1ccccc1 -1.13
C=C(CCCC)/C(=C/C[C@H](OC(=O)c1ccncc1)c1ccc(CO)o1)c1cc(C(=O)OC)ccc1OC 0.171
C[C@@H]1ON(c2ccccc2)[C@H](c2ccccc2)[C@H]1C(=O)N1C(=O)OC[C@H]1Cc1ccccc1 0.547
